Here are results for one sequence from PMC7862700, “An all-to-all approach to the identification of sequence-specific readers for epigenetic DNA modifications on cytosine”.

Assay in all cases: DAPPL (digital affinity profiling via proximity ligation, sequencing); 10 mM Tris-HCl pH 7.5, 50 mM NaCl, 1 mM DTT, 4% glycerol, room temperature, 30 min; GST-TFs on glutathione beads, 16-mer random dsDNA library, 0.1% formaldehyde crosslink after washing; high values mean tight binding
Holding throughout (details): protein: recombinant; tags: N-terminal GST; dsDNA, one strand shown

Test [1] concerns the target T1, ELK1 (Homo sapiens, UniProt P19419 1-428).
T1 sequence: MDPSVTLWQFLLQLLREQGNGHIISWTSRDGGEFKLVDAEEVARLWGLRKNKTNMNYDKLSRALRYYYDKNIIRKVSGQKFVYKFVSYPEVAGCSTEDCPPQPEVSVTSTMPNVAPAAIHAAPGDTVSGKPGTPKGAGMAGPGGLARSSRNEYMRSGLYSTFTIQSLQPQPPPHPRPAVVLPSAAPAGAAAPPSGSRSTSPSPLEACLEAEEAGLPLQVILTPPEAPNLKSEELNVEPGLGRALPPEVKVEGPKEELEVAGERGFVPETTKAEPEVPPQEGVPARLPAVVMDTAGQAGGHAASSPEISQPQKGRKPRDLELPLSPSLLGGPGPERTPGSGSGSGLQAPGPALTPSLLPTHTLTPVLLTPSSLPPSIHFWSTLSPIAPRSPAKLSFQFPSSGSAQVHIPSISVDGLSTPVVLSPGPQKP
The procedure, abridged: (§1)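 GST fusions of human transcription factors were expressed in yeast and captured with glutathione beads. Once given DNA barcodes and pooled alongside a tag-only sample, they were incubated for 30 min at room temperature with 200 nmole of a random double-stranded 16-mer DNA library in Tris/NaCl/DTT/glycerol buffer, then washed, crosslinked (0.1% formaldehyde), proximity-ligated, PCR-amplified and sequenced on an Illumina NextSeq500. The binding signal of each hexamer is its read frequency for a factor divided by its frequency for the tag-only sample.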

Test [2] has as its target T2, GABPA (Homo sapiens, UniProt Q06546 1-454).
T2 sequence: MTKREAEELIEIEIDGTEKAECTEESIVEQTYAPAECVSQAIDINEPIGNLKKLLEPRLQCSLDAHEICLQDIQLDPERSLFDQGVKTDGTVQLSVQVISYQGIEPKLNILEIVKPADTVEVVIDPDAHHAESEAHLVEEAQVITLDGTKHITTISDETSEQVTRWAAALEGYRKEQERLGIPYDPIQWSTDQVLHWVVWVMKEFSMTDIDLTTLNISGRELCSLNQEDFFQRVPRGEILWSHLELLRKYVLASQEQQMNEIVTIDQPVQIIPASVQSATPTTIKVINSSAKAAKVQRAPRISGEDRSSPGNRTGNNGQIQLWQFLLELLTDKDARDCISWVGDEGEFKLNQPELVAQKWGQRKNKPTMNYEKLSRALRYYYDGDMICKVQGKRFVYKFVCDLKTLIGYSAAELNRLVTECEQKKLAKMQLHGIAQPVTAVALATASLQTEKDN
The method, boiled down:
as §1

Test [3] addresses T3, ERG (Homo sapiens, UniProt P11308 1-479).
T3 sequence: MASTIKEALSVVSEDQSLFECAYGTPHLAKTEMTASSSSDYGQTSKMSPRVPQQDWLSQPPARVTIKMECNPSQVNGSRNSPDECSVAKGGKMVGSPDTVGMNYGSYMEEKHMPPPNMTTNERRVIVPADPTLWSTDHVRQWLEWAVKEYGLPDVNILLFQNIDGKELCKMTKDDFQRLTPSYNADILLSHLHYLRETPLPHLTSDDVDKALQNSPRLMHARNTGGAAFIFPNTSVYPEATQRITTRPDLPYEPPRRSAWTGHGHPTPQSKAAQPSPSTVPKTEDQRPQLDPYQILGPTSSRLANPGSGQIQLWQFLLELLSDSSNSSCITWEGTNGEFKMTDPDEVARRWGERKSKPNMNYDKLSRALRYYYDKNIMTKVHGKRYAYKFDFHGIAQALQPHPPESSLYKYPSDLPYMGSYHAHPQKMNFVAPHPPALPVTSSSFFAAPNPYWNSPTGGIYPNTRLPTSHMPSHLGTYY
The procedure, abridged: as §1

The target of test [4] is T4, EHF (Homo sapiens, UniProt Q9NZC4 1-300).
T4 sequence: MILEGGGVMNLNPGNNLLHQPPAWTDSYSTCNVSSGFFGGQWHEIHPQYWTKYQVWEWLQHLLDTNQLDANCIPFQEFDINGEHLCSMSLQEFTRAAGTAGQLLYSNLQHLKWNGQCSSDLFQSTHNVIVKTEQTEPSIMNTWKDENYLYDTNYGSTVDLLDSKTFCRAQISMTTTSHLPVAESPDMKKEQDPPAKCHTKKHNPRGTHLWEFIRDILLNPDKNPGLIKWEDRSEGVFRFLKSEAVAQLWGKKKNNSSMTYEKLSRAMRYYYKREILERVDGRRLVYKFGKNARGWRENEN
The method, boiled down: as §1

Test [5] has as its target SPIB (Homo sapiens, UniProt Q01892 1-262). The procedure, abridged: as §1
Test [6] addresses ETV5 (Homo sapiens, UniProt P41161 1-510). The procedure, abridged: as §1
Test [7] deals with T5, ETV2 (Homo sapiens, UniProt O00321 1-342).
T5 sequence: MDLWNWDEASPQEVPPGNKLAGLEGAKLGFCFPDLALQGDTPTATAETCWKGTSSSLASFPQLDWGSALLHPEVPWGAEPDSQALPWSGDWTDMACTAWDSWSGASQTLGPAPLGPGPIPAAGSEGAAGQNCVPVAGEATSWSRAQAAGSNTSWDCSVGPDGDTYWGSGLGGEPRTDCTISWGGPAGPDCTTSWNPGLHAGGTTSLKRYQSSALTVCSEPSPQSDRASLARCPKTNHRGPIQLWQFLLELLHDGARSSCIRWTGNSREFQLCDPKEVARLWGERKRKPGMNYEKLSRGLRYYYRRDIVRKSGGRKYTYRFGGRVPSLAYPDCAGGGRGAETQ
The method, boiled down:
as §1

Test [8] concerns the target T6, ELF3 (Homo sapiens, UniProt P78545 1-371).
T6 sequence: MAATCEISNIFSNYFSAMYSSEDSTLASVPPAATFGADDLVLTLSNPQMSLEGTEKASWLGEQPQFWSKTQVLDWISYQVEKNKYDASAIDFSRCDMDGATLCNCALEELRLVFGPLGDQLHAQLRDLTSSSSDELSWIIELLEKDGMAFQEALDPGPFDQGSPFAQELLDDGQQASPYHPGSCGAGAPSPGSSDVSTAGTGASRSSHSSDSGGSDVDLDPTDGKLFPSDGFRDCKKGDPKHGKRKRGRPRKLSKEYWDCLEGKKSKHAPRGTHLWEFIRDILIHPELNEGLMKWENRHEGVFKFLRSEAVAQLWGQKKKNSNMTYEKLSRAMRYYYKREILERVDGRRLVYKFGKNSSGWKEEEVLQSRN
The method, boiled down:
as §1

For test [9], the target named is T7, ERF (Homo sapiens, UniProt P50548 1-548).
T7 sequence: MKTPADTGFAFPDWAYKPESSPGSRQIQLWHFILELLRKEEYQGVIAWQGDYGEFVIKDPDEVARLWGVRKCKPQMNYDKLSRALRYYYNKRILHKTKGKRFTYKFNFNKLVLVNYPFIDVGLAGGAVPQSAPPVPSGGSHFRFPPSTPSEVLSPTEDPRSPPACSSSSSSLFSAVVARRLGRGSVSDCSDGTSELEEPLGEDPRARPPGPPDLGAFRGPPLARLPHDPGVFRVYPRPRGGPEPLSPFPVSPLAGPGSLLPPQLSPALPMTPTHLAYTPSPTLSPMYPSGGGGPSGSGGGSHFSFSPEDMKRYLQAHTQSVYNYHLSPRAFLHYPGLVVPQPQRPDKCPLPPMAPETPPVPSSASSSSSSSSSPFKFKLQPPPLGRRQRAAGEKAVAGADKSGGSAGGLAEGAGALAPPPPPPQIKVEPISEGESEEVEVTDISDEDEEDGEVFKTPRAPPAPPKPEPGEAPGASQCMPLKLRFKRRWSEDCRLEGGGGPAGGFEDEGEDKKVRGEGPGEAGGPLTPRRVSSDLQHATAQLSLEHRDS
The method, boiled down:
as §1

Test [10] deals with T8, ETS2 (Homo sapiens, UniProt P15036 1-469).
T8 sequence: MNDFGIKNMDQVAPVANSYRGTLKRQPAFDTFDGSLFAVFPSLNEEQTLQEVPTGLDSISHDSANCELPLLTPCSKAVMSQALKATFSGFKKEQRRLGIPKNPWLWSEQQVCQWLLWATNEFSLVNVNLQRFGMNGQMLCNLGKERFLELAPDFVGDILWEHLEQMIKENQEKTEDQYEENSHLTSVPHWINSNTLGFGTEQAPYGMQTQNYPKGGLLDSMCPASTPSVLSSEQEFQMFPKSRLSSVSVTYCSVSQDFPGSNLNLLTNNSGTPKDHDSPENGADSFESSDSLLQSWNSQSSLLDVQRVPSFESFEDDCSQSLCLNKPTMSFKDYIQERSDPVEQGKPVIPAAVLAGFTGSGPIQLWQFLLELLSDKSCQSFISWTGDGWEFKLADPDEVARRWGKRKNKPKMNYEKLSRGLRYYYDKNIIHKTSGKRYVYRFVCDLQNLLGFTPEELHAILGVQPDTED
The method, boiled down:
as §1

Test [11] has as its target T9, SPDEF (Homo sapiens, UniProt O95238 1-335).
T9 sequence: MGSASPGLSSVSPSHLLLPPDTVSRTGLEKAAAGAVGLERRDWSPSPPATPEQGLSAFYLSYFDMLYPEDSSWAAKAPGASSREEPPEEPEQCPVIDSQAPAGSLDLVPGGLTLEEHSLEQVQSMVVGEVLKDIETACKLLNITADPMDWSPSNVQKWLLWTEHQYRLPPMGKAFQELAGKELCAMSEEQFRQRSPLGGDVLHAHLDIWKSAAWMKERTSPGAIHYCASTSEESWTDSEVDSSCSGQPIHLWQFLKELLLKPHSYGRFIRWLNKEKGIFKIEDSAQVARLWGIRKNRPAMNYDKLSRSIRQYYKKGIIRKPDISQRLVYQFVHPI
The procedure, abridged: as §1

For test [12], the target named is T10, ETV7 (Homo sapiens, UniProt Q9Y603 1-341).
T10 sequence: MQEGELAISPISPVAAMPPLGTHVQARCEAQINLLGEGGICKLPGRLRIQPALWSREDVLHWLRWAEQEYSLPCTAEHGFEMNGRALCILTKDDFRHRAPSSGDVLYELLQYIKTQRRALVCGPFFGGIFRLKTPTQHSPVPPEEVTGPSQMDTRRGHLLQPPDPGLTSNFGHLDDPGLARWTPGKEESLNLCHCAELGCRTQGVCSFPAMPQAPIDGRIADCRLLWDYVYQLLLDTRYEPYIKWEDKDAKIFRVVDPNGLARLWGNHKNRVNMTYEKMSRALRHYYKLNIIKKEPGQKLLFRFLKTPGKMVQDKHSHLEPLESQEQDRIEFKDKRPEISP
The procedure, abridged: as §1

Test [13] addresses ETV6 (Homo sapiens, UniProt P41212 1-452). The method, boiled down: as §1

Sequence of ETV5 (P41161 whole entry): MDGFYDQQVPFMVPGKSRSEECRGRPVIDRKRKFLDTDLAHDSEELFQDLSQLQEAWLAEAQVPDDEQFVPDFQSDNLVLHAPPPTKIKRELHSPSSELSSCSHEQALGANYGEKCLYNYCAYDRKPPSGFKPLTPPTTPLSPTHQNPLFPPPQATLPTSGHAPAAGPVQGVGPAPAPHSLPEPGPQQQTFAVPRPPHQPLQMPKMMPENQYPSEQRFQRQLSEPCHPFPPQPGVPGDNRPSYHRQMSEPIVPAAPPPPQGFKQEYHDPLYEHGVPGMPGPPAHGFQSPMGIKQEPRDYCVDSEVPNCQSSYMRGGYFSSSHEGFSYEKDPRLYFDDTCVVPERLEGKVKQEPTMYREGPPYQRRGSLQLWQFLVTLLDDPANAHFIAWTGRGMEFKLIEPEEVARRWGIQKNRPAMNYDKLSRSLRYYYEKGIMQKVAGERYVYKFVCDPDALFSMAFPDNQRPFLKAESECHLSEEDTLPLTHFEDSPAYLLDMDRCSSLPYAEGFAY
Sequence of ETV6 (P41212 whole entry): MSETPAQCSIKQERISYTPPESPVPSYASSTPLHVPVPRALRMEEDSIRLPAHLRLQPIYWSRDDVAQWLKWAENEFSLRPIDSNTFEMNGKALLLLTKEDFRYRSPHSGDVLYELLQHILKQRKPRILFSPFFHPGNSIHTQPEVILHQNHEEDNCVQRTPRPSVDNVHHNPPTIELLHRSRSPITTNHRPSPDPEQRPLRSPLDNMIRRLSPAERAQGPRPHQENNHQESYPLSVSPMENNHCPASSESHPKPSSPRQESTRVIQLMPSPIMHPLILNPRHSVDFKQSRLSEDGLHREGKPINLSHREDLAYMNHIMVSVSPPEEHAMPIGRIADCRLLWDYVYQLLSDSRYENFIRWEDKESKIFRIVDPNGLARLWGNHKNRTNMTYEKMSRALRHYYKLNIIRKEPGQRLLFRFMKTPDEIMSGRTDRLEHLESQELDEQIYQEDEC
Sequence of SPIB (Q01892 whole entry): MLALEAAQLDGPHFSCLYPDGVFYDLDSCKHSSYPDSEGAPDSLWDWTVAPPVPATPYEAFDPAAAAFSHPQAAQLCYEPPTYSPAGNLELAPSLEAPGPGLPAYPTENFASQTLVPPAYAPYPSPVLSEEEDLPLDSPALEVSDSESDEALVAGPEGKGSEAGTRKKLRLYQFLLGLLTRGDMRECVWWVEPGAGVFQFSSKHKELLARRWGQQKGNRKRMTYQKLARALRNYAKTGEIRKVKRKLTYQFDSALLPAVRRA

On to TGGGAA, for which the binding signal in test [1] was 1.08 fold enrichment (6-mer frequency, TF over GST control); in test [2], 1.05 fold enrichment (6-mer frequency, TF over GST control); in test [3], 1.02 fold enrichment (6-mer frequency, TF over GST control); in test [4] it was 1.04 fold enrichment (6-mer frequency, TF over GST control); in test [5], 1.05 fold enrichment (6-mer frequency, TF over GST control); in test [6], 1.04 fold enrichment (6-mer frequency, TF over GST control). Further, the binding signal in [7] is 1.02 fold enrichment (6-mer frequency, TF over GST control); in test [8], 1.13 fold enrichment (6-mer frequency, TF over GST control); in [9], 1.04 fold enrichment (6-mer frequency, TF over GST control); in [10], 1.02 fold enrichment (6-mer frequency, TF over GST control); in [11] it was 1.01 fold enrichment (6-mer frequency, TF over GST control); in [12], 1.09 fold enrichment (6-mer frequency, TF over GST control). For the same sequence, in test [13], the binding signal was 1.17 fold enrichment (6-mer frequency, TF over GST control).
